Experimental data: PubChem BioAssay
The source made the active and inactive calls.

How the values were obtained:
[1] = anti-His antibody binders, primary screen, artefact control for SMM control protein annotation, biochemical, small-molecule microarray, 635 nm fluorescence (AID 1128); conditions: anti-His Alexa647 antibody binding, higher = more signal;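 further: score merges feature fluorescence with signal-to-noise for each printed compound spot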
[2] = test system: Human papillomavirus type 1a E7 protein (residues 1-88); experiment: HPV1a E7 small-molecule binders, primary screen, biochemical, small-molecule microarray, residues 1-88, 635 nm (AID 1129); conditions: small-molecule microarray binding, fluorescence 635 nm; higher = more signal
[3] = molecular target: Focal adhesion kinase 1 (Homo sapiens) (UniProt Q05397); experiment: small-molecule microarray binders of FAK, primary screen, biochemical, 635/667 nm fluorescence, BSA, DTT (AID 1130); conditions: PTK2 binding, 635 nm fluorescence, higher = more signal;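 further: composite of spot emission at 667 nm and signal to noise over triplicate slides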
[4] = test system: Fibrinogen (Alexa647-labelled); experiment: fibrinogen binders on compound microarrays, profiling panel, artefact control for SMM control-protein annotation, biochemical, small-molecule microarray, 635/667 nm fluorescence (AID 1131); conditions: fibrinogen-A647 binding fluorescence, higher = more signal;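 further: z-score merges 667 nm fluorescence with per-spot signal-to-noise over triplicate slides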
[5] = molecular target: Follistatin (Homo sapiens) (UniProt P19883); experiment: follistatin binders on small-molecule microarrays, primary screen, biochemical, small-molecule microarray, 635/667 nm fluorescence (AID 1132); conditions: FST binding, 635 nm fluorescence, higher = more signal
[6] = molecular target: Fibroblast growth factor 2 (Homo sapiens) (UniProt P09038); experiment: FGF2 binders on small-molecule microarrays, primary screen, biochemical, small-molecule microarray, 635/667 nm fluorescence (AID 1133); conditions: small-molecule microarray binding, FGF2, fluorescence 635/667; higher = more signal
[7] = mitochondrial membrane potential change in A549 cells, profiling panel, cell-based, JC-1 fluorescence, basal, 24 h, 100 nL (AID 1138); conditions: higher = more signal;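 further: A549 lung adenocarcinoma cells under basal conditions with no added stimulus; test concentration not given here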
[8] = test system: Lefty1; experiment: Lefty1 binders on small-molecule microarrays, primary screen, biochemical, small-molecule microarray, 635/667 nm fluorescence (AID 1139); conditions: small-molecule microarray binding, fluorescence 635/667; higher = more signal
[9] = test system: wheat germ agglutinin (Triticum aestivum), Alexa647-labelled; experiment: wheat germ agglutinin binders on compound microarrays, profiling panel, artefact control for SMM control-protein annotation, biochemical, small-molecule microarray, 635/667 nm fluorescence (AID 1140); conditions: WGA-A647 binding, 635 nm fluorescence, higher = more signal;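 further: score merges 667 nm feature emission with signal to noise over triplicate slides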
[10] = molecular target: Luciferin 4-monooxygenase (Photinus pyralis) (UniProt P08659); experiment: firefly luciferase enzyme inhibitors, primary screen, biochemical, luminescence, purified enzyme, 2006 set (AID 1141); conditions: SteadyGlo luminescence, 30 min, higher = more signal, called active from +8 up or from −8 down;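 further: cell-free assay with purified firefly luciferase at 100 ng per well in PBS; test concentration not given here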
Sequence of Luciferin 4-monooxygenase (Photinus pyralis) (P08659 whole entry, looked up): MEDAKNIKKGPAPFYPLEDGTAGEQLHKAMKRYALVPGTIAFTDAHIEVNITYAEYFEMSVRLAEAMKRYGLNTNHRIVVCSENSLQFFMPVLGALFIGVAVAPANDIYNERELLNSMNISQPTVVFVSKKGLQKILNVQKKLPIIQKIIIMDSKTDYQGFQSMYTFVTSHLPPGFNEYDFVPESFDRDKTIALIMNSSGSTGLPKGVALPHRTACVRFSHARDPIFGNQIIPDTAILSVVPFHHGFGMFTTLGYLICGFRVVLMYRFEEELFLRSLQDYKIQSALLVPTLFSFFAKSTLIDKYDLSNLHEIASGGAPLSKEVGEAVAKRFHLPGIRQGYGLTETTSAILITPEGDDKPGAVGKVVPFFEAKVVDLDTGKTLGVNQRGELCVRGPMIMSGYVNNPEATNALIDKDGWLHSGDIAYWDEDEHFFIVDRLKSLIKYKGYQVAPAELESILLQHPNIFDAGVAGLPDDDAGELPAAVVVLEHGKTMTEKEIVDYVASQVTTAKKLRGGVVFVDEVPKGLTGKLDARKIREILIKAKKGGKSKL

Sequence of Fibroblast growth factor 2 (Homo sapiens) (P09038 whole entry, looked up): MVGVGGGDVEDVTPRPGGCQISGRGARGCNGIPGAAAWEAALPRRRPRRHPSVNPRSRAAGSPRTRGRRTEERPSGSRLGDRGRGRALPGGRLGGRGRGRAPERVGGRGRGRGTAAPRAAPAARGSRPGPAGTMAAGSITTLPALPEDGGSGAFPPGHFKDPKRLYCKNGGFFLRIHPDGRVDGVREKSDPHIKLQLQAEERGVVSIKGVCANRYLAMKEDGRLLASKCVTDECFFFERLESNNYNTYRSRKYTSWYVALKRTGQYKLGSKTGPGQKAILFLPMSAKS
Sequence of Focal adhesion kinase 1 (Homo sapiens) (Q05397 whole entry, looked up): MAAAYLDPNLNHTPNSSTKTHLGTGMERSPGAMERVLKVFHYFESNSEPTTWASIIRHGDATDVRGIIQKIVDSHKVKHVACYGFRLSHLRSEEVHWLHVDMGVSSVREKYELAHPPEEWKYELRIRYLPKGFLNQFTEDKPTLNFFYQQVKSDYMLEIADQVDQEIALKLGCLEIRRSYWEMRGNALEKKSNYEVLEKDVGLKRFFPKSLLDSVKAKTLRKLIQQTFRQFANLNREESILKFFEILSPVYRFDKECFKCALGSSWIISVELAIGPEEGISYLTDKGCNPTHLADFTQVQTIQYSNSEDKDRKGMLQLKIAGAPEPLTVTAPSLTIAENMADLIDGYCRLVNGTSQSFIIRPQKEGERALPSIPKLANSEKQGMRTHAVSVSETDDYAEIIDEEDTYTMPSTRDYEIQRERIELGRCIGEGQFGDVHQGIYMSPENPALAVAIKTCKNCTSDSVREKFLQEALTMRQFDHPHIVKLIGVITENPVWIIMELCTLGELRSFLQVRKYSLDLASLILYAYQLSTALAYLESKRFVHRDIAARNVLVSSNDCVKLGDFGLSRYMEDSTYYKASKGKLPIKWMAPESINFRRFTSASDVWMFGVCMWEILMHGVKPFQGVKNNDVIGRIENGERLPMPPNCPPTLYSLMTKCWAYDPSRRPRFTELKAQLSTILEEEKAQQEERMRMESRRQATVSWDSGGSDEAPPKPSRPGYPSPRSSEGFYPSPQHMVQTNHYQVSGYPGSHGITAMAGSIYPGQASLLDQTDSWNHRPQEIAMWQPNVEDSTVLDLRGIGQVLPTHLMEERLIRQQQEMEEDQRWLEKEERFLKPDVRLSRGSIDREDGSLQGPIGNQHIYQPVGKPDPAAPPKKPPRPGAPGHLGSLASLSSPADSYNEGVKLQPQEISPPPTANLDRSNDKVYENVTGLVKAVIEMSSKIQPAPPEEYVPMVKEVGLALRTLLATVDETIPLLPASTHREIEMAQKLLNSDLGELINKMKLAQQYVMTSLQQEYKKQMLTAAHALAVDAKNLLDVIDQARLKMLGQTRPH
Sequence of Follistatin (Homo sapiens) (P19883 whole entry, looked up): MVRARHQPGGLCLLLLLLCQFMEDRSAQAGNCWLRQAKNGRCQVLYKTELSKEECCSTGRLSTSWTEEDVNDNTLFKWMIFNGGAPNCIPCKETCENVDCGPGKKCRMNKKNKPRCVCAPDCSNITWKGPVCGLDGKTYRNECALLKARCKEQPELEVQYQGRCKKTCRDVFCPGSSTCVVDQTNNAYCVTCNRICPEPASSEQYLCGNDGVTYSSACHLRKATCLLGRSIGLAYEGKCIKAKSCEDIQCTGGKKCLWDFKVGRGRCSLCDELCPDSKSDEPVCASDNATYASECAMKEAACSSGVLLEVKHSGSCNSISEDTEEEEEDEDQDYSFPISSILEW

Structure (SMILES)	composite z-score [1]	composite z-score [2]	composite z-score [3]	composite z-score [4]	composite z-score [5]	composite z-score [6]	z-score [7]	composite z-score [8]	composite z-score [9]	z-score [10]
Cc1ccccc1/C=C/C=O	-0.0248	-1.29	-0.3	-2.75	-0.0561	-0.134	0.795	-0.234	-0.604	0.702 (inactive)
Cc1c(NC(=O)/C(C#N)=C/C=C/c2ccccc2)c(=O)n(-c2ccccc2)n1C	0.378	0.466	-0.358	0.68	0.58	0.366	-0.158	0.451	0.343	-5.86 (inactive)
CCOC(=O)C[C@H]1[C@H](OC(=O)c2ccc(C(=O)c3ccccc3)cc2)[C@@H](NC(=O)c2ccc3ccccc3n2)c2cc(OCCCO)ccc2N1C(=O)c1ccc2ccccc2n1	-0.0631	1.06	-0.0481	0.887	0.37	0.146	1.5	0.105	0.515	-0.857 (inactive)
[N-]=[N+]=NCc1ccccc1C[C@@]1(C(=O)NCc2ccccc2)N=C(c2ccc(OCCCO)cc2)O[C@@H]1c1ccccc1CN=[N+]=[N-]	1.44	1.17	0.96	0.915	0.557	0.0516	0.573	-0.621	1.03	0.0675 (inactive)
COc1ccc([Si](C)(C)[C@H]2[C@H](CC(=O)N3CCC[C@H]3CO)O[C@@]3(C(=O)N(Cc4cccc(N5CCC5=O)c4)c4ccccc43)[C@@H]2C)cc1	0.744	1.24	0.474	0.734	1.36	1.55	1.4	1.38	0.532	-0.493 (inactive)
[N-]=[N+]=NCc1ccccc1C[C@]1(C(=O)N2CCOCC2)N=C(c2ccc(OCCCO)cc2)O[C@H]1c1ccccc1	1.22	0.672	-0.0665	0.909	0.826	0.816	0.078	0.0094	0.359	0.4 (inactive)
NC(=O)[C@@]1(CCS(=O)(=O)c2ccccc2)N=C(c2ccc(OCCCO)cc2)O[C@H]1c1ccccc1	2.14	1.27	0.533	1.02	0.78	-0.507	-0.309	-0.0434	1.17	0.155 (inactive)
COCCOC(=O)N1C(=O)[C@@]2(c3cc(C#CCCO)ccc31)[C@H](c1ccc(O)cc1)N1[C@H](c3ccccc3)[C@H](c3ccccc3)OC(=O)[C@H]1[C@@H]2C(=O)N1CCCCCCC1	2.4	1	0.855	0.771	1.43	1.6	-0.183	1.21	1.06	-0.179 (inactive)
O=C(NCC(O)CO)[C@]1(CCS(=O)(=O)c2ccccc2)N=C(c2ccc(OCCCO)cc2)O[C@@H]1c1ccccc1 (stereo not given in full)	1.14	1.27	0.516	0.976	0.866	-0.702	0.439	-1.11	1.54	0.0334 (inactive)
CN1C(=O)C2C(C1=O)C1C=C(c3ccc(CO)cc3)C2C(C2CC2)N1Cc1cc2c(cc1Br)OCO2 (stereo not given)	2.81	1.23	1.47	0.976	1.23	0.784	1.34	0.175	1.18	-1.9 (inactive)
O=C1C2C=CC(C(O)C3CC=CCC3)N(n3cnnc3)C2C(=O)N1Cc1ccccc1 (stereo not given)	0.794	-0.288	0.559	0.909	-0.439	-1.14	-0.704	-1.07	0.451	0.934 (inactive)
[N-]=[N+]=NCc1ccccc1C[C@]1(C(N)=O)N=C(c2ccc(OCCCO)cc2)O[C@H]1c1ccccc1N=[N+]=[N-]	2.21	1.19	0.394	0.751	0.847	-0.386	-0.542	0.0874	1.03	-10.3 (active)
[N-]=[N+]=Nc1ccccc1C[C@]1(C(=O)N2CCCCC2)N=C(c2ccc(OCCCO)cc2)O[C@H]1c1ccccc1N=[N+]=[N-]	1.6	1.24	0.544	0.945	1.18	0.806	0.591	-0.105	0.811	-3.15 (inactive)
Cc1ccc(N2C(=O)c3ccccc3[C@](C)(C(=O)NCCN3CCOCC3)[C@@H]2c2ccc(CO)cc2)nc1	0.267	-1.74	-1.16	-1.02	-0.419	-0.833	-0.807	-1.26	-1.32	0.952 (inactive)
O=C1O[C@H](c2ccccc2)[C@H](c2ccccc2)N2[C@H]1[C@@H](C(=O)NC[C@H](O)c1ccccc1)[C@]1(C(=O)Nc3ccc(C#CC4(O)CCCCCC4)cc31)[C@H]2c1ccccc1OCCO	1.26	1.19	0.412	0.494	1.26	1.54	-1.24	0.586	0.794	0.361 (inactive)
C=CCC(OC(C)=O)[C@@H]1[C@@H](N(Cc2cc3ccccc3o2)C(=O)c2cccc3ccccc23)c2cc(OCCCO)ccc2N1C(=O)Cc1ccc2ccccc2c1 (stereo not given in full)	0.166	-0.273	-0.0768	0.571	0.416	0.439	-0.274	-0.0817	-0.157	0.209 (inactive)
